Hits are enriched below; roughly 19% of the tested compounds scored in any of these assays.
HT1080 IDH1KD tx = HT-1080 IDH1 knockdown cell toxicity (counter line); HT-1080 IDH1 knockdown viability, ATP luminescence, 48 h; Potency, µM (titrated, usually from 46.1 µM), without a hit: at the top dose activity, negative = toxicity, usual class: cytotoxic; 2% of 360,000 active; AID 686971;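 further: potency means the concentration at half of the fitted maximal effect; 0% = DMSO wells and -100% = cell-free medium wells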
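IDH1KD HT-1080 cells, 750/well, RPMI + 5% FBS; compound pinned after 2 h settling; 48 h, 37 °C; CellTiter-Glo luminescence; % activity normalised to DMSO and no-cell wells; curves fitted, classed by r2 and efficacy.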
DT40 TDP1 no CPT = qHTS for Inhibitors of human tyrosyl-DNA phosphodiesterase 1 (TDP1): qHTS in cells in absence of CPT | 15% of 420,000 active | DT40 Tdp1-/- hTDP1 cells, no CPT, ATP luminescence, 48 h | Potency, µM (titrated, usually from 46.2 µM), for inactives: at the top dose activity change, negative = growth inhibition, actives largely listed as inhibitors; further: potency means the concentration at half of the fitted maximal effect; nearly all actives have a fitted effect of over 55% in size
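No-CPT arm: Tdp1-/-;hTDP1 DT40 cells (400/well) plus compounds, incubated ≥48 hr at 37 °C. Readout CellTiter-Glo luminescence.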
HT1080NT lethal = kills 2HG-producing HT-1080-NT fibrosarcoma cells; AID 686970; HT-1080-NT fibrosarcoma viability, CellTiter-Glo ATP luminescence, 48 h; 1.6% of 360,000 active; Potency, µM (titrated, usually from 46.1 µM), for the others: at the top dose activity, negative = less viability, usual class: cytotoxic;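 further: NT is the 2HG producing partner of a matched IDH1 knockdown line; potency means the concentration at half of the fitted maximal effect; 0% = DMSO-treated cells and -100% = media-only wells without cells; nearly all actives have a fitted effect of over 55% in size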
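750 cells/well, RPMI + 5% FBS; 2 h settle, compound pin-transfer, 48 h at 37 degrees C. CellTiter-Glo 10 min RT, luminescence. Normalized to DMSO and media-only wells.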
TDP1 cell CPT = DT40-hTDP1 cell growth loss with CPT | chicken DT40 Tdp1-/-;hTDP1 cells + 20 nM CPT, ATP luminescence, 48 h | Potency, µM (series often up to 46.2 µM), for the others: at the top dose activity change, negative = growth inhibition, usual class: inhibitors | AID 686979 | 12% of 420,000 active; further: potency means the concentration at half of the fitted maximal effect; nearly all actives have a fitted effect of over 55% in size
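Chicken DT40 Tdp1-/- cells stably complemented with human TDP1 were seeded at 400 cells/well in medium containing 20 nM camptothecin, exposed to pin-transferred compounds, and grown at 37 °C for at least 48 hr. Viability was read as ATP luminescence.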
IL1B secr inh = blocks inflammasome-driven IL-1 beta release | THP-1 LPS/ATP IL-1B secretion, AlphaLISA, 16 h; active compounds read low | activity change, % at 57.5 µM | 4.7% of 360,000 active | AID 743279; in the data active means activity change below about -50%; inconclusive means mostly about -30% to -49%
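Secreted IL-1B measured by AlphaLISA bead assay after 16 h compound exposure of THP-1 cells; compounds (final up to 57.5 uM) added 1 h before LPS (250 ng/mL) and ATP (1.25 mM) stimulation; lower signal means less secretion.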
* = called active by the depositor; ? = inconclusive; / = no result shown; [ ] = dose if it differs, or a comment. Unless noted, the call rests on the fitted dose curve; in most records, active means well fitted curve in the direction sought with a large enough effect; inconclusive means small, poorly fitted or top-dose-only effect, or another doubt; inactive means no such curve, though single readings can be large; an effect the other way counts as inactive or inconclusive. Unless noted, on the % scale 0 is the no-effect control and ±100 the full control effect.

SMILES	HT1080 IDH1KD tx	DT40 TDP1 no CPT	HT1080NT lethal	TDP1 cell CPT	IL1B secr inh
COc1c(F)c(F)cc2c(=O)c(C(=O)O)cn(C3CC3)c12	-7%	-17%	0%	2%	-7
O=C(C#Cc1ccccc1)c1ccc([N+](=O)[O-])cc1	?	0.92µM*	?	0.65µM*	-97*
COc1ccc(C(=O)Nc2ccc(C)cc2C(=O)c2ccccc2)cc1	-1%	-21%	-1%	-9%	-73*
CS(=O)(=O)N1CCC(C(=O)N2CCc3ccccc3C2)CC1	5%	-2%	-2%	-3%	7
O=C(CCC1CCCN(Cc2cccc(Cl)c2)C1)NCc1ccccc1F (stereo unspecified)	2%	?	28%	21µM*	0
Cc1ccc(COC(=O)c2cc(S(=O)(=O)N3CCCCC3)ccc2N2CCOCC2)cc1	-20%	26µM*	-6%	?	-16
COc1ccc(-c2ccc3c(N)c(C(=O)NCc4ccc(Cl)cc4)sc3n2)cc1	/	15µM*	/	?	/
COc1ccc(OC)c(-c2cc(C(=O)N3CCc4ccccc4C3)no2)c1	-28%	?	-1%	-20%	5
OCCCNc1ncnc2c1ncn2[C@H]1CN(Cc2ccc(-c3ccccc3)cc2)C[C@@H](CO)O1	-20%	21µM*	-17%	15µM*	63
CCc1ccc(NS(=O)(=O)c2ccc(C(=O)N(C)C)s2)cc1	/	15µM*	/	18µM*	/
Cc1ccc(S(=O)(=O)Nc2ccc(-n3cnnn3)cc2)c(C)c1	0%	?	0%	?	15
CCOc1ccc(-c2nc3c(c(SCC(=O)N4CCCCC4)n2)Cc2ccccc2O3)cc1	/	-10%	/	-22%	/
Fc1ccc(C(CCCn2nnc(-c3cccnc3)n2)c2ccc(F)cc2)cc1	?	21µM*	-16%	16µM*	?
Oc1c(CN2CCN(c3ccccc3)CC2)cc(Br)c2cccnc12	?	3.3µM*	?	5.2µM*	53
CCCCCCNC(=O)n1cc(F)c(=O)[nH]c1=O	/	15µM*	/	11µM*	/
COC(=O)[C@@H]1CCCN1C(=O)c1cc(NC(=O)C2CCC2)c2c(c1)nc(-c1ccncc1)n2C	/	-13%	/	-21%	/
COc1ccccc1N1CCN(C(=O)c2ccc3[nH]c(C)c(C)c3c2)CC1	1.3µM*	1µM*	1.5µM*	1.3µM*	38
CCOC(=O)c1c(-c2ccc(C)o2)csc1NC(=O)CN1CCOCC1	-7%	16µM*	-12%	16µM*	-8
Cc1cc2ccccn2c1C(C[N+](=O)[O-])c1ccc(N(C)C)cc1 (stereo unspecified)	-23%	?	-1%	16µM*	7
CCOC(=O)c1cc(-c2ccc(OC)cc2)n(CCC(=O)NCCN2CCC(C)CC2)c1C	-17%	?	-15%	?	?
Cc1noc(C)c1S(=O)(=O)N(CC(=O)NCc1ccc2c(c1)OCO2)c1ccc(C(C)C)cc1	-9%	?	0%	?	-2
CNC(=O)c1cccn1-c1ccsc1C(=O)OC	16%	18µM*	28%	?	-1
COc1ccc(/C=C(\C#N)C(=O)OCC(=O)Nc2ccc(-c3nc4ccc(C)cc4s3)cc2)cc1	-2%	-4%	-3%	?	-25
COc1cc(-c2cnc3ccccc3c2)cc2c1OCCN(C(=O)Cn1nccc1C)C2	/	-2%	/	-11%[9.04 µM]	/
CCOc1cc2nc(-c3ccc(OC)c(OC)c3)nc(NCCCN3CCOCC3)c2cc1OC	?	21µM*	?	?	-60*
SMILES	HT1080 IDH1KD tx	DT40 TDP1 no CPT	HT1080NT lethal	TDP1 cell CPT	IL1B secr inh
COc1ccc(C2c3ccc4ccccc4c3Oc3ncn(CCN(C)C)c(=N)c32)cc1 (stereo unspecified)	?	21µM*	?	?	-98*
CC(=O)Nc1ccccc1-c1nc2ccccc2n(C(C)C(=O)Nc2ccccc2C(F)(F)F)c1=O (stereo unspecified)	/	?	/	-28%	/
Oc1ccccc1/C=N/NC(=S)NC1CC2C=CC1C2 (stereo unspecified)	?	1.6µM*	?	1.8µM*	-100*
COc1ccc(NC(=O)C2Cc3c(-c4cccc(C(C)=O)c4)ccnc3O2)cc1 (stereo unspecified)	1.8µM*	2.9µM*	?	2.3µM*	-3
Cc1ccc(S(=O)(=O)/N=C2\C=C(Nc3cccc(C(=O)O)c3)C(=O)c3ccccc32)cc1	21µM*	?	23µM*	?	-93*
CC(CNC(=O)CCC(=O)N1CCOc2ccc(Cl)cc21)c1ccccc1 (stereo unspecified)	-8%	?	-6%	?	?
CCn1cc(/C=C(\NC(=O)c2ccccc2Cl)C(=O)N2CCN(C)CC2)c2ccccc21	-9%	?	-22%	-22%	-1
CC(=O)N1CCC2(CCN(Cc3cc(C(F)(F)F)cc(C(F)(F)F)c3)CC2)CC1	/	?	/	-28%	/
CCOc1cc(/C=N/Nc2nc(=O)[nH]nc2C)ccc1O	-2%	-16%	-2%	23%	29
Cc1ccc(C(=O)N2CCN(c3ccc4c(c3)C3CC4CCN3C(=O)OCc3ccccc3)CC2)cc1 (stereo unspecified)	?	15µM*	?	16µM*	-4
O=Cc1cc(Cl)ccc1OCCN1CCC(Cc2ccccc2)CC1	?	16µM*	21µM*	?	-93*
CC1CCCC=CC2CC(OC(=O)CN(C)C)CC2C(O)C=CC(=O)O1 (stereo unspecified)	0.029µM*	1µM*	?	0.92µM*	0
CN1CCCC2(CCN(C(=O)c3cc(C(F)(F)F)cc(C(F)(F)F)c3)CC2)C1	/	-30%	/	-4%	/
O=C(NCC(=O)N(Cc1cccs1)C(C(=O)NC1CCCCC1)c1ccco1)c1ccco1 (stereo unspecified)	6%	-25%	7%	-19%	-5
COc1ccccc1/C=C/c1nc2ccccc2o1	/	-17%	/	-15%	/
COc1ccc2nc(C)cc(Sc3nc4ccccc4s3)c2c1	23µM*	9.2µM*	10µM*	9.2µM*	-99*
O=C(C[C@H]1C/C=C\C[C@H](Cc2ccc(F)cc2)C(=O)O[C@@H](c2ccccc2)CNC1=O)N[C@H](CO)Cc1ccccc1	-4%	10µM*	-20%	?	-8
CCOC(=O)c1ccc(NC(=O)CSc2nc(=O)n3cccc(C)c3n2)cc1	2%	13µM*	1%	21µM*	?
O=C(OCc1c(F)cccc1Cl)c1cccnc1Cl	-8%	1%	7%	1%	16
COC(=O)c1ccc(NC(=O)CN2CCN(c3ccccn3)CC2)cc1	7%	3%	9%	-18%	21

Compound activity as filed in PubChem.
